This is an account of results in paper PMC7862700, “An all-to-all approach to the identification of sequence-specific readers for epigenetic DNA modifications on cytosine”.

Common to all, as to assay: DAPPL (digital affinity profiling via proximity ligation, sequencing); 10 mM Tris-HCl pH 7.5, 50 mM NaCl, 1 mM DTT, 4% glycerol, room temperature, 30 min; GST-TFs on glutathione beads, 16-mer random dsDNA library, 0.1% formaldehyde crosslink after washing; high values mean tight binding
The target in test [1] is T1, FEV (Homo sapiens, UniProt Q99581 1-238).
T1 sequence: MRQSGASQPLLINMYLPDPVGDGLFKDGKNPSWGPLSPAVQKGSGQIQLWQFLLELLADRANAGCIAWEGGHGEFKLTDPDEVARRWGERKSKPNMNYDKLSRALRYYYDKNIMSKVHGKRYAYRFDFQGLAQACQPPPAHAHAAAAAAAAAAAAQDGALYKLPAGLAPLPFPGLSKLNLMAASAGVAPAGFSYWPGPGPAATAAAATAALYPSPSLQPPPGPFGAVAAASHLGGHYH
The settings on record: protein: recombinant; tags: N-terminal GST; dsDNA, one strand shown. The method in brief:
(§1)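 Binding signal is defined as a hexamer's read frequency for one factor over its frequency for the tag-only sample. To obtain reads, GST-fused human transcription factors were expressed in yeast, captured on glutathione beads, barcoded with DNA and pooled with that sample. Pools met 200 nmole of a 16-mer random double-stranded DNA library in Tris/NaCl/DTT/glycerol buffer for 30 min at room temperature before washing, 0.1% formaldehyde crosslinking, proximity ligation (BsaI/T4 ligase, 1 h, 37 °C), PCR and Illumina NextSeq500 sequencing.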

The target of test [2] is ETV5 (Homo sapiens, UniProt P41161 1-510). The note with it: protein: recombinant; tags: N-terminal GST; dsDNA, one strand shown. In a few lines:
as §1

The target of test [3] is HSF1 (Homo sapiens, UniProt Q00613 1-529). The settings on record: protein: recombinant; tags: N-terminal GST; chain copies: 3; dsDNA, one strand shown. In a few lines:
as §1

For test [4], the target named is T2, SPIC (Homo sapiens, UniProt Q8N5J4 1-248).
T2 sequence: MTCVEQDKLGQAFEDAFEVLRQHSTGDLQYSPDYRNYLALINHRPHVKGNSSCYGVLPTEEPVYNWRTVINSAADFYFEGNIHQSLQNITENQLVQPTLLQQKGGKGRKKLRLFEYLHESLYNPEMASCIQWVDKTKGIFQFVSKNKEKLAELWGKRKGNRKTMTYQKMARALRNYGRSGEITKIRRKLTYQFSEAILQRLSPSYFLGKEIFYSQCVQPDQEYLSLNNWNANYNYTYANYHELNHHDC
The note with it: protein: recombinant; tags: N-terminal GST; dsDNA, one strand shown. In a few lines:
as §1

Test [5] has as its target ELF4 (Homo sapiens, UniProt Q99607 1-663). The settings on record: protein: recombinant; tags: N-terminal GST; dsDNA, one strand shown. In a few lines: as §1
Test [6] has as its target T3, ELK4 (Homo sapiens, UniProt P28324-2 1-405).
T3 sequence: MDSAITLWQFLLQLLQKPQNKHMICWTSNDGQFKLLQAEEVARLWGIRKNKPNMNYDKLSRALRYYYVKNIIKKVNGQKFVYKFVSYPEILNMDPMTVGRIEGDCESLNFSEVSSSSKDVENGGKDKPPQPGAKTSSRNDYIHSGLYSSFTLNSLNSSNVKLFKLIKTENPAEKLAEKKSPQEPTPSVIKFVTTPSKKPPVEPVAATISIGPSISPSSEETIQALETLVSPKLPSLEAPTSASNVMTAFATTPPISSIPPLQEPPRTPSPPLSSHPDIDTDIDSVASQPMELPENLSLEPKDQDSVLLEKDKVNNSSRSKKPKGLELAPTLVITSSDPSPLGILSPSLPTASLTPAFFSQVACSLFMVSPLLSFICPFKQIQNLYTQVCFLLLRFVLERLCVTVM
The settings on record: protein: recombinant; tags: N-terminal GST; dsDNA, one strand shown. In a few lines:
as §1

The target of test [7] is T4, ETV2 (Homo sapiens, UniProt O00321 1-342).
T4 sequence: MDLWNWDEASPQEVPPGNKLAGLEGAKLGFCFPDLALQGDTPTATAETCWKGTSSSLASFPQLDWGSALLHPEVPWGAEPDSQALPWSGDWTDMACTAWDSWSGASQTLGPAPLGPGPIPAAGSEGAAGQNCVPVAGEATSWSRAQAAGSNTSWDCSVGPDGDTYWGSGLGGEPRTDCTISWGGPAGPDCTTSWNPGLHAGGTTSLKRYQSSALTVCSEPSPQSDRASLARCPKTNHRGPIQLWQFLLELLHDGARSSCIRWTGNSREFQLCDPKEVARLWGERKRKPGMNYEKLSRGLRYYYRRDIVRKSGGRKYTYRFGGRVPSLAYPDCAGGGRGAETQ
The note with it: protein: recombinant; tags: N-terminal GST; dsDNA, one strand shown. In a few lines:
as §1

Test [8] addresses T5, ELF3 (Homo sapiens, UniProt P78545 1-371).
T5 sequence: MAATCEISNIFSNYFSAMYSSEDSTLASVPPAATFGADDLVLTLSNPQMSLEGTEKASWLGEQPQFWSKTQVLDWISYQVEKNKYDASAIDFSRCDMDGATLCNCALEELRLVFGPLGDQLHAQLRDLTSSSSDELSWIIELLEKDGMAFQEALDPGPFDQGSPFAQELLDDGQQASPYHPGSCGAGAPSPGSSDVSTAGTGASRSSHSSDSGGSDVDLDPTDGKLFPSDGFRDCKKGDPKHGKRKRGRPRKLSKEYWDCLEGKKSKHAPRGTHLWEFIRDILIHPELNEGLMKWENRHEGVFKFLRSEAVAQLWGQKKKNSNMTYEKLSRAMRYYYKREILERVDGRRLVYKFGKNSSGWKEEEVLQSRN
The settings on record: protein: recombinant; tags: N-terminal GST; dsDNA, one strand shown. In a few lines:
as §1

Test [9] deals with CRX (Homo sapiens, UniProt O43186 1-299). The note with it: protein: recombinant; tags: N-terminal GST; dsDNA, one strand shown. In a few lines: as §1
CRX, sequence (O43186 whole entry): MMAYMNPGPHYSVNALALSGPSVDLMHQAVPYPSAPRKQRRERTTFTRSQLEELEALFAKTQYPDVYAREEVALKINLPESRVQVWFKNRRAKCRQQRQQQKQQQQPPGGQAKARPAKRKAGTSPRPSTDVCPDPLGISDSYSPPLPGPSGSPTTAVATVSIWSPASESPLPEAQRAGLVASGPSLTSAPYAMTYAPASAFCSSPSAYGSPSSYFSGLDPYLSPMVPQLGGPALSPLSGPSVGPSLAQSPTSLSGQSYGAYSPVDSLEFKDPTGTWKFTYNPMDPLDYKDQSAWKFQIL
Test [10] concerns the target ETV1 (Homo sapiens, UniProt P50549 1-477). The settings on record: protein: recombinant; tags: N-terminal GST; dsDNA, one strand shown. In a few lines: as §1
Test [11] has as its target T6, ERF (Homo sapiens, UniProt P50548 1-548).
T6 sequence: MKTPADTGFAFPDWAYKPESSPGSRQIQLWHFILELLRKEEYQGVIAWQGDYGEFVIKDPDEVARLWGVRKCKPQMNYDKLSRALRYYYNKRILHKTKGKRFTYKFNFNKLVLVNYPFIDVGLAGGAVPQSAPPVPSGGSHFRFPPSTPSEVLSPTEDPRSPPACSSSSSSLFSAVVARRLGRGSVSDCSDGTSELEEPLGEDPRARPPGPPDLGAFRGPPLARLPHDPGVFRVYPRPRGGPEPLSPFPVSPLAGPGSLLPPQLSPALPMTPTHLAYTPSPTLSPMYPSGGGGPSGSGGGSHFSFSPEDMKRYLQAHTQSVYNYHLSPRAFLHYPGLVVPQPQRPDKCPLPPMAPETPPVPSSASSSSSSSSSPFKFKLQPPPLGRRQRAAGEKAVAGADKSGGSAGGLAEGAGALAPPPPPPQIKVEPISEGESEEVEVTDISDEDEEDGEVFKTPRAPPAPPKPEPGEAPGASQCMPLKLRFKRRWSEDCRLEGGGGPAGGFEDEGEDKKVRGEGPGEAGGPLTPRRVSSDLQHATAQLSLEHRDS
The settings on record: protein: recombinant; tags: N-terminal GST; dsDNA, one strand shown. The method in brief: as §1

Test [12] has as its target T7, ETV3L (Homo sapiens, UniProt Q6ZN32 1-361).
T7 sequence: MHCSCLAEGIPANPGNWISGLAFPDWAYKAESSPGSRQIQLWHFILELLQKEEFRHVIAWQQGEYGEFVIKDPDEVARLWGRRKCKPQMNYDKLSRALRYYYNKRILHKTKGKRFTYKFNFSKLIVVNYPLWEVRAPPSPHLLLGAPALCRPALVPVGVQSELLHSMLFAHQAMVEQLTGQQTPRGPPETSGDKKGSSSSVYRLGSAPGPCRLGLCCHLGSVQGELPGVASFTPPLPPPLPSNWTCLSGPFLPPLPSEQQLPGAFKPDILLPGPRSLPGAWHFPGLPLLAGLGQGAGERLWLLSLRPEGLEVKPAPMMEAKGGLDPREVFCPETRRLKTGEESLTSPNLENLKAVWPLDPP
The settings on record: protein: recombinant; tags: N-terminal GST; dsDNA, one strand shown. In a few lines:
as §1

Test [13] has as its target T8, ETS2 (Homo sapiens, UniProt P15036 1-469).
T8 sequence: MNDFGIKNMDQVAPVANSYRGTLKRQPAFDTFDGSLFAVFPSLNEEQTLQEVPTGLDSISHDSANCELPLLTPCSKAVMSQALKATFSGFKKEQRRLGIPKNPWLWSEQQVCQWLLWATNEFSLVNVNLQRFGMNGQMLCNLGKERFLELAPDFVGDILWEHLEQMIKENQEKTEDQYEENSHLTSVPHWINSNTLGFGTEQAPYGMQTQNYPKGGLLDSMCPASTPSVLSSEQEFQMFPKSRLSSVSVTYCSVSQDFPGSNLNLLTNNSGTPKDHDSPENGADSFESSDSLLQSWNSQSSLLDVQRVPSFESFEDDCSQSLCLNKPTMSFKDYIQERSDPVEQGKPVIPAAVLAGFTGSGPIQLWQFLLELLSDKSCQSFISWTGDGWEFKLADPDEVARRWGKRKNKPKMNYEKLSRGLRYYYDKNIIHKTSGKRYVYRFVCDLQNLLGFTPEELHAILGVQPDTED
The note with it: protein: recombinant; tags: N-terminal GST; dsDNA, one strand shown. The method in brief:
as §1

Test [14] deals with T9, SPDEF (Homo sapiens, UniProt O95238 1-335).
T9 sequence: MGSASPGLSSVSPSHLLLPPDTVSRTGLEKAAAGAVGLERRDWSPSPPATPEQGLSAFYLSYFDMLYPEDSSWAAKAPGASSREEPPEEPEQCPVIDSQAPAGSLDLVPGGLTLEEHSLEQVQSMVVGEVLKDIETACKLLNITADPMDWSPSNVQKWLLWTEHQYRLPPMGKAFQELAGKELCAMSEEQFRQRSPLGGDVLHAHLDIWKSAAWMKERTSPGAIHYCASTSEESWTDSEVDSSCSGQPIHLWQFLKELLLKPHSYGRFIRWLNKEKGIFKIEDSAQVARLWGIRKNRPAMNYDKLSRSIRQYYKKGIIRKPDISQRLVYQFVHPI
The note with it: protein: recombinant; tags: N-terminal GST; dsDNA, one strand shown. The method in brief:
as §1

Test [15] deals with T10, ETV7 (Homo sapiens, UniProt Q9Y603 1-341).
T10 sequence: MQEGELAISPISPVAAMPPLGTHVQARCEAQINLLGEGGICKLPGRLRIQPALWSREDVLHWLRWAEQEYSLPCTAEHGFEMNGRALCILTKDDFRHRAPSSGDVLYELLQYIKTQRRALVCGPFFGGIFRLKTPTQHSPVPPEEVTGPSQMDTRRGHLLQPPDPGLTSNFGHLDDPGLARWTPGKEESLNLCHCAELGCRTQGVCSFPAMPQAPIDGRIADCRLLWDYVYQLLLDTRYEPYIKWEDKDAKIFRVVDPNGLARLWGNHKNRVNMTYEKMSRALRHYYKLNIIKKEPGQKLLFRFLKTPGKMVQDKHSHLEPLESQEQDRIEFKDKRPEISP
The note with it: protein: recombinant; tags: N-terminal GST; dsDNA, one strand shown. The method in brief:
as §1

In test [16] the target is T11, ELF5 (Homo sapiens, UniProt Q9UKW6-2 1-255).
T11 sequence: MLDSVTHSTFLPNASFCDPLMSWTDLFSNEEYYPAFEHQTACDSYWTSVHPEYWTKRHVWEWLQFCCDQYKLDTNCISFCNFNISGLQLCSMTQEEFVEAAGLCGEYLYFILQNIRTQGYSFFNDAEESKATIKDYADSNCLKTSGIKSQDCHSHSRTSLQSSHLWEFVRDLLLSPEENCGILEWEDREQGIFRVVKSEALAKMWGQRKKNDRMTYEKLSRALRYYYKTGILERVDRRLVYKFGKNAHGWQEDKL
The note with it: protein: recombinant; tags: N-terminal GST; dsDNA, one strand shown. In a few lines: as §1

The target of test [17] is T12, ETV3 (Homo sapiens, UniProt P41162-2 1-143).
T12 sequence: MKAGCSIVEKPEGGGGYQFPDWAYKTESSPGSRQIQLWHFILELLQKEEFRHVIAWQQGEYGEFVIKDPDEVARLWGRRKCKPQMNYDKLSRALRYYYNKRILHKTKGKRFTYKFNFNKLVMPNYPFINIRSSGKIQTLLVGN
The note with it: protein: recombinant; tags: N-terminal GST; dsDNA, one strand shown. In a few lines:
as §1

The target of test [18] is ETV6 (Homo sapiens, UniProt P41212 1-452). The note with it: protein: recombinant; tags: N-terminal GST; dsDNA, one strand shown. The method in brief: as §1
ETV6, sequence (P41212 whole entry): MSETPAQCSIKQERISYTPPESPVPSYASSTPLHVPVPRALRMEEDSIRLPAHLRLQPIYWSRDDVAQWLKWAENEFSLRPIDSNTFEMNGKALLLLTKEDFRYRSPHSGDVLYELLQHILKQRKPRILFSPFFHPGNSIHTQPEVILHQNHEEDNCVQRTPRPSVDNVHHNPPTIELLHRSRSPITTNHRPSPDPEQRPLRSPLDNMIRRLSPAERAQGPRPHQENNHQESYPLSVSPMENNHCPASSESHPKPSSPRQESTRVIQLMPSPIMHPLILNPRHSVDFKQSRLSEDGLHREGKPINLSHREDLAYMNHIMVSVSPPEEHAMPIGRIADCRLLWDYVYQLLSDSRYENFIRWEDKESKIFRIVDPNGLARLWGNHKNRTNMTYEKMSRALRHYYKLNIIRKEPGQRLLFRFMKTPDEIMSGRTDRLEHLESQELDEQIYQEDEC

ELF4, sequence (Q99607 whole entry): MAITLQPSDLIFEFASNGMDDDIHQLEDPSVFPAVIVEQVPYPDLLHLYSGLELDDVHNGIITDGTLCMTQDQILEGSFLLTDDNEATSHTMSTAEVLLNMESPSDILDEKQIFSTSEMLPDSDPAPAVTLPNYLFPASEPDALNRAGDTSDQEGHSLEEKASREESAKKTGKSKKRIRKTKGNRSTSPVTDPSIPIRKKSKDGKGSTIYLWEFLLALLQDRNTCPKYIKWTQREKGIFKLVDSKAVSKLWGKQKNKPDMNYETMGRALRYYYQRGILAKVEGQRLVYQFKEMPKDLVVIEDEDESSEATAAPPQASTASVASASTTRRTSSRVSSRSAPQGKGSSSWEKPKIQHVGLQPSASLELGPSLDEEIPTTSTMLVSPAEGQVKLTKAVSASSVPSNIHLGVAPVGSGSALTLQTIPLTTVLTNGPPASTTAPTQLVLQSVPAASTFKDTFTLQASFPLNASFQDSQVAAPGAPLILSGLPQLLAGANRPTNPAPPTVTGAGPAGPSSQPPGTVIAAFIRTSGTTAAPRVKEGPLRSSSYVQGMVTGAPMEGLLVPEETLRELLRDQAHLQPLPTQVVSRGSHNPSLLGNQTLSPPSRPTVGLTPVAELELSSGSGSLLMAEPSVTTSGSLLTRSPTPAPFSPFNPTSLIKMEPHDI
ETV1, sequence (P50549 whole entry): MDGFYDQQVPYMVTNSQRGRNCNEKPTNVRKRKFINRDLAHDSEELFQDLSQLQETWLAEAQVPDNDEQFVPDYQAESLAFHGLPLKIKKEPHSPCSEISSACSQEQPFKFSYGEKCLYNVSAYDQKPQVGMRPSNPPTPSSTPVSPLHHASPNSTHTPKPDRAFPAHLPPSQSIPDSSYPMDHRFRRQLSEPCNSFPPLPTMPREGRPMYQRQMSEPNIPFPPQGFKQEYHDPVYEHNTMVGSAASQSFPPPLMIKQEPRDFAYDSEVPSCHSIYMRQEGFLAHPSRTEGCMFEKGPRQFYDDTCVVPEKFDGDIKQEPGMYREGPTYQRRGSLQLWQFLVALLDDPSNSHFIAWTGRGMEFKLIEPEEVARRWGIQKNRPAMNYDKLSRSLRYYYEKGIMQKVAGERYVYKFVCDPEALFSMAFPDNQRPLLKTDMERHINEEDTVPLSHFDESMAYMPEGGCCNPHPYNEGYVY
ETV5, sequence (P41161 whole entry): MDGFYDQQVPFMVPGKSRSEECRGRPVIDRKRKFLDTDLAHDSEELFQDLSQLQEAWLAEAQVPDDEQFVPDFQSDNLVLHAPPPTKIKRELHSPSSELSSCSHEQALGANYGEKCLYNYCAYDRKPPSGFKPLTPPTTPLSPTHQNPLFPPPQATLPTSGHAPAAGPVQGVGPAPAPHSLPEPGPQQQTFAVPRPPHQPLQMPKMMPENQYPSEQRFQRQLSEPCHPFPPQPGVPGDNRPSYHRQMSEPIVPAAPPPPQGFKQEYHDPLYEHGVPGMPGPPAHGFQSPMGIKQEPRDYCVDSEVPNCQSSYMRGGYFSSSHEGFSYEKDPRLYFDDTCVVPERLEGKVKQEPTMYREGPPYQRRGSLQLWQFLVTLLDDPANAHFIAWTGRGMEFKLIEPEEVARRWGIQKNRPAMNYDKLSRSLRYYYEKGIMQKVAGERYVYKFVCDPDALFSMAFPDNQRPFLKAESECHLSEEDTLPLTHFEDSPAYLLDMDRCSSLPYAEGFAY
HSF1, sequence (Q00613 whole entry): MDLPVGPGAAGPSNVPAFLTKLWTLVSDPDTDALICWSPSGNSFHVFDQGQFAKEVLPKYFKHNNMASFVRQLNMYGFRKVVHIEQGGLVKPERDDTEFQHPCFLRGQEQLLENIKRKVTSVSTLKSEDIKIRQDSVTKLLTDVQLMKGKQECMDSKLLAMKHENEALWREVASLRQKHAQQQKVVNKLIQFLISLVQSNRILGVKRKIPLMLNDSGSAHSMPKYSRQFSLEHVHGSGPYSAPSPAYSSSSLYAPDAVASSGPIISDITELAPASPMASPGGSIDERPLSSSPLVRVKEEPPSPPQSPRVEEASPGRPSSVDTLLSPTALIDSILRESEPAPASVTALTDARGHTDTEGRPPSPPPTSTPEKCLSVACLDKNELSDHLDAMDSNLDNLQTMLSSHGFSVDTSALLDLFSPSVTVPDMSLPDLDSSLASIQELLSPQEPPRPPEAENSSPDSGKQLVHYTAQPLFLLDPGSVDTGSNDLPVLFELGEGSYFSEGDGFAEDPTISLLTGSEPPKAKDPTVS

As for ACCTTT, the binding signal in test [1] is 1.45 fold enrichment (6-mer frequency, TF over GST control); in test [2] it was 1.36 fold enrichment (6-mer frequency, TF over GST control); in test [3] it was 1.36 fold enrichment (6-mer frequency, TF over GST control); in [4], 1.58 fold enrichment (6-mer frequency, TF over GST control); in test [5], 1.42 fold enrichment (6-mer frequency, TF over GST control); in test [6] it was 1.49 fold enrichment (6-mer frequency, TF over GST control). Besides, the binding signal in [7] was 1.31 fold enrichment (6-mer frequency, TF over GST control); in [8], 1.32 fold enrichment (6-mer frequency, TF over GST control); in [9], 1.3 fold enrichment (6-mer frequency, TF over GST control); in [10] it was 1.43 fold enrichment (6-mer frequency, TF over GST control); in [11], 1.52 fold enrichment (6-mer frequency, TF over GST control); in [12] it was 1.41 fold enrichment (6-mer frequency, TF over GST control). Further, the binding signal was 1.48 fold enrichment (6-mer frequency, TF over GST control) in [13]; 1.34 fold enrichment (6-mer frequency, TF over GST control) in test [14]; 1.36 fold enrichment (6-mer frequency, TF over GST control) in [15]; 1.45 fold enrichment (6-mer frequency, TF over GST control) in test [16]; 1.42 fold enrichment (6-mer frequency, TF over GST control) in [17]; 1.48 fold enrichment (6-mer frequency, TF over GST control) in [18].
